# Data as given in PubChem BioAssay.
# Where “and” joins values, the source holds several entries; their conditions need not be identical. Equal entries are not always repeated. Calls of active or inactive are those of the source.
# How the values were obtained:
# [1] = system: PRMT1 (protein arginine N-methyltransferase 1); assay: PRMT1 binders on small-molecule microarrays, primary screen, biochemical, small-molecule microarray, 635 nm fluorescence (AID 1088); conditions: small-molecule microarray binding, higher = more signal;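 further: binding of Prmt1 protein to compounds spotted on small-molecule microarray slides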
# [2] = yeast growth modulation, basal conditions, primary screen, YJM789 clinical isolate, OD600, 24 h (AID 1089);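 further: growth of clinical yeast isolate S. cerevisiae YJM 789 seeded 1000 cells per well; test concentration not given here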; conditions: S. cerevisiae YJM789 growth, higher = more signal, called active from +8 up or from −8 down
# [3] = fission yeast growth modulation, primary screen, strain 972, OD600, 24 h, no modulator (AID 1090);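 further: basal condition with compound alone and no growth modifier present; test concentration not given here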; conditions: S. pombe 972 growth, higher = more signal, called active from +8 up or from −8 down
# [4] = S. cerevisiae growth modulation with rapamycin, primary screen, strain BY4716, OD600, 96 h (AID 1091); conditions: higher = more signal, called active from +8 up or from −8 down; further: test concentration not given here
# [5] = target: Torsin-1A-interacting protein 2 (Homo sapiens) (UniProt Q8NFQ8); assay: LULL1 binders on small-molecule microarray, primary screen, cell lysate, human LULL1 lysate, 635/667 nm fluorescence (AID 1092); conditions: hLULL1 lysate binding, 635 nm fluorescence, higher = more signal;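 further: probe is lysate of COS7 cells overexpressing human LULL1; score merges per-feature 667 nm fluorescence with signal-to-noise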
# [6] = E. coli growth modulation, two-sided OD650, primary screen, E. coli filamentation project, strain DRC41, 24 h (AID 1093); conditions: OD650, 24 h, higher = more signal, called active from +8 up or from −8 down;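 further: MC1000 strain lacking acrAB efflux and sulA so SOS filamentation is blocked; test concentration not given here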
# [7] = small-molecule microarray binders of probe aLefty2, primary screen, biochemical, biotinylated probe, 635/667 nm fluorescence (AID 1094); conditions: higher = more signal;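 further: score merges spot fluorescence near 667 nm with spot signal-to-noise ratio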
# [8] = system: Noggin (protein binding on small-molecule microarray); assay: Noggin binders on small-molecule microarray, primary screen, biochemical, 635/667 nm fluorescence (AID 1095); conditions: 635 nm fluorescence, higher = more signal;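 further: score merges 667 nm feature fluorescence with signal to noise over triplicate slides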
# [9] = target: Neurogenic locus notch homolog protein 3 (Homo sapiens) (UniProt Q9UM47); assay: NOTCH3 binders on small-molecule microarray, primary screen, biochemical, 635/667 nm fluorescence (AID 1096); conditions: NOTCH3 binding, 635 nm fluorescence, higher = more signal
# [10] = small-molecule microarray binders of probe aEGFR, primary screen, biochemical, biotinylated probe, 635/667 nm fluorescence (AID 1097); conditions: higher = more signal;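 further: probe is a biotinylated anti-EGFR antibody binding compounds printed on slides; score combines fluorescence near 667 nm and signal to noise of each spot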
# [11] = system: Plasmodium falciparum Sir2 (PF13_0152, Sir2A); assay: pfSir2 binders on small-molecule microarrays, primary screen, biochemical, small-molecule microarray, 635 nm fluorescence (AID 1098); conditions: small-molecule microarray binding, fluorescence 635 nm; higher = more signal;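 further: score merges spot fluorescence intensity with its signal-to-noise ratio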
# [12] = small-molecule microarray binders of probe aDKK1, primary screen, biochemical, biotinylated probe, 635/667 nm fluorescence (AID 1099); conditions: higher = more signal;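 further: score merges 667nm spot fluorescence with signal to noise across triplicate slides; reference of the scale not given here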
# [13] = small-molecule microarray binders of probe aCHRDL2, primary screen, biochemical, biotinylated probe, 635/667 nm fluorescence (AID 1100); conditions: higher = more signal
# [14] = splicing luciferase reporter signal modulators, primary screen, spliceosome inhibition project, cell-based, HEK293, splice +/- reporter (AID 1101); conditions: luminescence, 24 h, higher = more signal, called active from +8 up or from −8 down;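 further: HEK293 cells carrying a splicing-competent luciferase reporter gene; test concentration not given here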
# [15] = target: Fibroblast growth factor 10 (Homo sapiens) (UniProt O15520); assay: FGF10 binders on small-molecule microarrays, primary screen, biochemical, small-molecule microarray, 635 nm fluorescence (AID 1102); conditions: FGF10 binding, fluorescence 635 nm, higher = more signal
# [16] = system: glycogen synthase kinase-3 (GSK3A per assay name; protocol says GSK3B); assay: GSK3 binders on small-molecule microarrays, primary screen, biochemical, small-molecule microarray, 635 nm fluorescence, GSK3A (AID 1103); conditions: small-molecule microarray binding, fluorescence 635 nm; higher = more signal; further: the record names both GSK3A and GSK3B
# [17] = target: Epidermal growth factor receptor (Homo sapiens) (UniProt P00533); assay: EGFR binders on small-molecule microarrays, primary screen, biochemical, small-molecule microarray, 635 nm fluorescence (AID 1104); conditions: EGFR binding, higher = more signal;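 further: score merges 667 nm emission intensity with spot signal to noise over triplicate slides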
# [18] = target: Follistatin-related protein 3 (Homo sapiens) (UniProt O95633); assay: FSTL3 binders on small-molecule microarrays, primary screen, biochemical, small-molecule microarray, 635 nm fluorescence (AID 1105); conditions: FSTL3 binding, higher = more signal;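 further: score merges emission near 667 nm and signal to noise per printed spot across three slides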
# [19] = target: Dickkopf-related protein 1 (Homo sapiens) (UniProt O94907); assay: DKK1 binders on small-molecule microarrays, primary screen, biochemical, small-molecule microarray, 635 nm fluorescence scan (AID 1106); conditions: DKK1 binding, higher = more signal;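 further: score merges emission near 667 nm with signal to noise over three replicate slides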
# [20] = system: Inhibin beta A chain (activin A); assay: INHBA (activin A) binders on microarrays, primary screen, biochemical, small-molecule microarray, 635 nm fluorescence scan (AID 1107); conditions: small-molecule microarray binding, higher = more signal;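 further: mouse activin A protein probed at 4.33 µg/mL on printed slides; score merges bound-protein fluorescence near 667 nm with spot signal-to-noise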
# Chain of Neurogenic locus notch homolog protein 3 (Homo sapiens) (Q9UM47 whole entry, looked up): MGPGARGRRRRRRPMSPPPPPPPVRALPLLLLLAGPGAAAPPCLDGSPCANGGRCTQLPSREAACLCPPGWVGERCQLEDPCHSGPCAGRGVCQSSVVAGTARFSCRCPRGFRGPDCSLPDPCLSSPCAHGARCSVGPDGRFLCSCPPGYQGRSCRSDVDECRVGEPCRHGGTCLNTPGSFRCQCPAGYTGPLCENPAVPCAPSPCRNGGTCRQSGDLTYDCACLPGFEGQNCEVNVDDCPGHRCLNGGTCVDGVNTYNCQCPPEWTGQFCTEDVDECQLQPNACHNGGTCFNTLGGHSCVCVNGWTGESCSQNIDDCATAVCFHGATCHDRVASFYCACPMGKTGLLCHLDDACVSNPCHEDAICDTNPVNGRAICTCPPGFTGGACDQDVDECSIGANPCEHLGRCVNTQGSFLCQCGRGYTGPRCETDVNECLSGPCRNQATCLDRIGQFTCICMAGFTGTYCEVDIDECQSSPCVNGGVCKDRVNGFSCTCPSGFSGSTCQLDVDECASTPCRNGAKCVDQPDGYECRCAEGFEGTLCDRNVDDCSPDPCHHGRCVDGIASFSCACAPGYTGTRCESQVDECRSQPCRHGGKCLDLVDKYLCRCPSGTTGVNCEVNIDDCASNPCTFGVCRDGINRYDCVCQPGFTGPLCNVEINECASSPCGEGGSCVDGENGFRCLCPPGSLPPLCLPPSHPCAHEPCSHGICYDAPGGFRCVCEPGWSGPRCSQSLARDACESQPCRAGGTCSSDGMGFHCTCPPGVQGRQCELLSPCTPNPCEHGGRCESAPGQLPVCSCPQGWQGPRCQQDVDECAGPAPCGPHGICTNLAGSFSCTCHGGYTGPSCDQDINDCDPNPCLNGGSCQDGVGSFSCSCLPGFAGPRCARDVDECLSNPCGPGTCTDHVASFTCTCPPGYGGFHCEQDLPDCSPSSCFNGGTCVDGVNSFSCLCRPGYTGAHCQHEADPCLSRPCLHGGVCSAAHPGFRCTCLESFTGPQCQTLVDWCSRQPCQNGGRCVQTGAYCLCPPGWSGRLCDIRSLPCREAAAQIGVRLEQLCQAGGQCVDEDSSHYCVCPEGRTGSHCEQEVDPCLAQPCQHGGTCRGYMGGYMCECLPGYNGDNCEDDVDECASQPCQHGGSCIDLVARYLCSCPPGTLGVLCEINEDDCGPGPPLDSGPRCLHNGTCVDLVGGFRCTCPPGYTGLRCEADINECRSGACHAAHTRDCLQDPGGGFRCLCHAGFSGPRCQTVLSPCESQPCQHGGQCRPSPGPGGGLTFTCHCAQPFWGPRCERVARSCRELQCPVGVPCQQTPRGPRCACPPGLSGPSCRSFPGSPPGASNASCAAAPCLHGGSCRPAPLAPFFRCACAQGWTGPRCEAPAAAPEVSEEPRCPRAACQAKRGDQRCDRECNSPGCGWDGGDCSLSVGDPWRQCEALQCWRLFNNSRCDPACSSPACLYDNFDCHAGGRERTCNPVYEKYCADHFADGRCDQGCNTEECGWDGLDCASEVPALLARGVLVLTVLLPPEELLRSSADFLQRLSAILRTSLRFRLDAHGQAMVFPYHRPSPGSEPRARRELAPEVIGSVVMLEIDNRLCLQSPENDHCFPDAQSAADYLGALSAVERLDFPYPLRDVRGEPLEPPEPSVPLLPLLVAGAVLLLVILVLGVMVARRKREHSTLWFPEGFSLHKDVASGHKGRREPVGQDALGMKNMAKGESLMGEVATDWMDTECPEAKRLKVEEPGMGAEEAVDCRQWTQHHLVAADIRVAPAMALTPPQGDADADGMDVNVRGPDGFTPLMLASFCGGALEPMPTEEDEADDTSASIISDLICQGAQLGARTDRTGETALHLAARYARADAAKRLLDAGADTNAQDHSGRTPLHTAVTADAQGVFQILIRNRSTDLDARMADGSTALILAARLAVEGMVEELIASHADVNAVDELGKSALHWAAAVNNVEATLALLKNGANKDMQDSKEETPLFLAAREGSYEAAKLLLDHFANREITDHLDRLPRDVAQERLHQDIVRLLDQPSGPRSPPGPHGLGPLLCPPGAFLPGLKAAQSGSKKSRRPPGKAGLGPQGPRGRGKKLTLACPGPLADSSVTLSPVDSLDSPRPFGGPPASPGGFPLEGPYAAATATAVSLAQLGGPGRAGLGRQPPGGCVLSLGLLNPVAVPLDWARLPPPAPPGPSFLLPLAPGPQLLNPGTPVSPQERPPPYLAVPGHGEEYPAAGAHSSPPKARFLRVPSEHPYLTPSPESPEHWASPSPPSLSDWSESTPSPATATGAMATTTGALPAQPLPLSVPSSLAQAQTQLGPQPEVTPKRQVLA
# Chain of Follistatin-related protein 3 (Homo sapiens) (O95633 whole entry, looked up): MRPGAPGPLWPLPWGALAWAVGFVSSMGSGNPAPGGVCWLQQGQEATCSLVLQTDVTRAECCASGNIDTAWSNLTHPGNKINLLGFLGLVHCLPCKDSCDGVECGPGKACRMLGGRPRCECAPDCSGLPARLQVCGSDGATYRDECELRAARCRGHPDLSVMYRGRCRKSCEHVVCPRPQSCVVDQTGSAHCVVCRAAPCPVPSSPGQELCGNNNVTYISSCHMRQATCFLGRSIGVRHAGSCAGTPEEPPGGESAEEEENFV
# Chain of Torsin-1A-interacting protein 2 (Homo sapiens) (Q8NFQ8 whole entry, looked up): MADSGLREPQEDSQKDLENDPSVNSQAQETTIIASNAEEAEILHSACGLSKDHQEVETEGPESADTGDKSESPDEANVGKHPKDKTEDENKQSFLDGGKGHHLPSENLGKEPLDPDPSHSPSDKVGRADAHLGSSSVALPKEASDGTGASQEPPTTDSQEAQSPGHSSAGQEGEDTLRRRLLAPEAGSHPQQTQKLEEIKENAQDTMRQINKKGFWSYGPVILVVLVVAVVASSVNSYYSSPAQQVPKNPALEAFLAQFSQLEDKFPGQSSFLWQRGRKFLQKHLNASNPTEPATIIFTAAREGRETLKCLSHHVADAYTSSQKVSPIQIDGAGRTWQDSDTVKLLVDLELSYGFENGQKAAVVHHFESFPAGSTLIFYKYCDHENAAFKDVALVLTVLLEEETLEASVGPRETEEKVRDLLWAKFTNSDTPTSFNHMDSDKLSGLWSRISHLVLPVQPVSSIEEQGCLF
# Chain of Dickkopf-related protein 1 (Homo sapiens) (O94907 whole entry, looked up): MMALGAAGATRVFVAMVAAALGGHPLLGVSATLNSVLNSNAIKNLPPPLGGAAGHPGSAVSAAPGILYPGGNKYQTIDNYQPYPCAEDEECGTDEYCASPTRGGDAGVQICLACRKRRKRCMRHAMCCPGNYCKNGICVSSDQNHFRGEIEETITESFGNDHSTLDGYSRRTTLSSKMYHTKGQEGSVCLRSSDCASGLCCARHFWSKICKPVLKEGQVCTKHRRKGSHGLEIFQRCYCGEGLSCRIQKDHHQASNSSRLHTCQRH
# Chain of Fibroblast growth factor 10 (Homo sapiens) (O15520 whole entry, looked up): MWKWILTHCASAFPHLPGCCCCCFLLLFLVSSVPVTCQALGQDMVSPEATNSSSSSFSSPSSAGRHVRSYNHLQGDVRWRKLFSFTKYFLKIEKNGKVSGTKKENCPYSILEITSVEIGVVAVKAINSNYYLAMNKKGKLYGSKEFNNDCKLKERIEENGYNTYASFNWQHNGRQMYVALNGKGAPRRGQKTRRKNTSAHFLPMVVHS
# Chain of Epidermal growth factor receptor (Homo sapiens) (P00533 whole entry, looked up): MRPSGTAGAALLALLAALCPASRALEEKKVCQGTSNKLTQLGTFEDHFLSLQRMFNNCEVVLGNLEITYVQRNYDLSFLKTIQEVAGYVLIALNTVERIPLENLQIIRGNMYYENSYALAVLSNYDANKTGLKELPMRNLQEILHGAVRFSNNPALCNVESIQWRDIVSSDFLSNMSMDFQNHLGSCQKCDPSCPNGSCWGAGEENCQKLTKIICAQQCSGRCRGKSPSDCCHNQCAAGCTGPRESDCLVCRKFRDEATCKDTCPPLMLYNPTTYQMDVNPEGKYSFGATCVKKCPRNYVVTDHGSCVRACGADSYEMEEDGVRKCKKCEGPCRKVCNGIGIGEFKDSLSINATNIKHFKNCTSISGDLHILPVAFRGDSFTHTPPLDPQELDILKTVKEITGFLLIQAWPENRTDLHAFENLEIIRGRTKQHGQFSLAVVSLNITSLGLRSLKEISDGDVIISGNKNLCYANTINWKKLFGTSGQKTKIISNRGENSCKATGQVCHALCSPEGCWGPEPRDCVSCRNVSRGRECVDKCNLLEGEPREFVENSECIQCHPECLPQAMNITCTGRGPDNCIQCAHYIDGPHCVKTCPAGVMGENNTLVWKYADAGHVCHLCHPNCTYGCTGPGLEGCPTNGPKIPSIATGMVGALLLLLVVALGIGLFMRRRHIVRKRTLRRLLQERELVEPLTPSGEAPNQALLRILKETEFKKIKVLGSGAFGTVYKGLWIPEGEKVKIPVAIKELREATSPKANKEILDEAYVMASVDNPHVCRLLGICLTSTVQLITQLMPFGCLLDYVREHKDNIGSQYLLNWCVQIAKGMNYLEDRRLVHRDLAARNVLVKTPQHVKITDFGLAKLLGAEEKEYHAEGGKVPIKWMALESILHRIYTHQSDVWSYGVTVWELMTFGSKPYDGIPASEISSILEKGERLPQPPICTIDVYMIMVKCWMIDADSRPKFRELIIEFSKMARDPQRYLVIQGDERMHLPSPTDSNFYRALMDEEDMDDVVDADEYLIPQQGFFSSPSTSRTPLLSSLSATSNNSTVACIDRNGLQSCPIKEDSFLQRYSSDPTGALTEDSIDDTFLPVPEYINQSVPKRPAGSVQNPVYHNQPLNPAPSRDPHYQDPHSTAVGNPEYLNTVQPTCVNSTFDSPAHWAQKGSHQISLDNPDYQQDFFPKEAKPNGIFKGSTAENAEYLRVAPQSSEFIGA
smiles,measurement,setting,value
CCOC(=O)C[C@H]1[C@H](OC(=O)c2ccccc2-c2ccccc2)[C@@H](NC(=O)c2ccccc2)c2cc(OCCCO)ccc2N1C(=O)c1ccc2ccccc2n1,composite z-score,[1],-0.0222 and 1.19
same,z-score,[2],-0.0469 (inactive) and -0.78 (inactive)
same,z-score,[3],-0.19 (inactive) and 0.209 (inactive)
same,z-score,[4],-0.0952 (inactive) and 0.0526 (inactive)
same,composite z-score,[5],0.549 and 1.01
same,z-score,[6],1.02 (inactive) and -0.728 (inactive)
same,composite z-score,[7],-0.0437 and 0.0212
same,composite z-score,[8],0.357 and 0.843
same,composite z-score,[9],0.481 and 0.737
same,composite z-score,[10],0.0323 and -0.0815
same,composite z-score,[11],-0.134 and 0.522
same,composite z-score,[12],0.298 and -0.106
same,composite z-score,[13],0.229 and 0.0414
same,z-score,[14],-0.0583 (inactive) and -0.0708 (inactive)
same,composite z-score,[15],0.97 and 0.586
same,composite z-score,[16],0.612 and 0.576
same,composite z-score,[17],0.284 and 0.207
same,composite z-score,[18],0.47 and 0.8
same,composite z-score,[19],0.452 and 0.19
same,composite z-score,[20],0.227 and 0.981
CCCNC(=O)OC[C@H]1O[C@H](CCON=C(C)CCN2CCc3nc(-c4ccccc4)c(-c4ccccc4)cc3C2)C=C[C@@H]1Oc1ccc(OC)cc1,composite z-score,[1],0.497
same,z-score,[2],1.12 (inactive)
same,z-score,[3],-0.724 (inactive)
same,z-score,[4],-3.57 (inactive)
same,composite z-score,[5],1.04
same,z-score,[6],0.385 (inactive)
same,composite z-score,[7],-0.0638
same,composite z-score,[8],0.553
same,composite z-score,[9],-0.105
same,composite z-score,[10],0.0321
same,composite z-score,[11],0.274
same,composite z-score,[12],-0.128
same,composite z-score,[13],-0.155
same,z-score,[14],-0.0345 (inactive)
same,composite z-score,[15],0.0705
same,composite z-score,[16],-0.0859
same,composite z-score,[17],0.0142
same,composite z-score,[18],0.254
same,composite z-score,[19],0.431
same,composite z-score,[20],0.67
C=CCN(CCCC)C(=O)C1N(CCCCCCO)C(=O)C2C(C(=O)O)C3C=CC21O3 (stereo not given),composite z-score,[1],-0.448 and -0.52
same,z-score,[2],0.0812 (inactive) and -0.104 (inactive)
same,z-score,[3],0.496 (inactive) and -0.0666 (inactive)
same,z-score,[4],-0.282 (inactive) and -0.642 (inactive)
same,composite z-score,[5],-0.179 and 2.36
same,z-score,[6],-0.909 (inactive) and -0.855 (inactive)
same,composite z-score,[7],0.0397 and -0.0936
same,composite z-score,[8],-3.5 and -2.6
same,composite z-score,[9],-1.8 and -1.2
same,composite z-score,[10],-0.485 and -0.356
same,composite z-score,[11],1.64 and 0.937
same,composite z-score,[12],-0.288 and -0.0191
same,composite z-score,[13],1.02 and 0.849
same,z-score,[14],0.671 (inactive) and -0.0103 (inactive)
same,composite z-score,[15],-1.87 and -1.39
same,composite z-score,[16],-1.1
same,composite z-score,[17],-1.93 and -1.35
same,composite z-score,[18],-2.74 and -2.04
same,composite z-score,[19],-2.67 and -3.18
same,composite z-score,[20],-2.85 and -2.5
C=CCN(C(=O)C(c1cccs1)N(CCOCCO)C(=O)/C=C\C(=O)O)c1ccc(OC)cc1 (stereo not given),composite z-score,[1],-1.56 and -0.685
same,z-score,[2],-2.54 (inactive) and -0.463 (inactive)
same,z-score,[3],-0.314 (inactive) and -2.05 (inactive)
same,z-score,[4],-1.51 (inactive) and -0.835 (inactive)
same,composite z-score,[5],-1.45 and -0.709
same,z-score,[6],2.74 (inactive) and 2.71 (inactive)
same,composite z-score,[7],-0.25 and -0.299
same,composite z-score,[8],-0.482 and -1.39
same,composite z-score,[9],-1.2 and -0.655
same,composite z-score,[10],-0.172 and -0.316
same,composite z-score,[11],-1.53 and -0.0146
same,composite z-score,[12],-0.626 and -0.357
same,composite z-score,[13],-0.183 and 0.97
same,z-score,[14],-1.88 (inactive) and -1.58 (inactive)
same,composite z-score,[15],-0.934 and -0.942
same,composite z-score,[16],-0.903 and -0.645
same,composite z-score,[17],-0.254 and -1.5
same,composite z-score,[18],-0.603 and -1.07
same,composite z-score,[19],-0.151 and -2.76
same,composite z-score,[20],-0.539 and -0.186
